# Experimental data as given in PubChem BioAssay AID1508625 (Wald Lab, School of Medicine, Case Western Reserve …, 2021).
# Assay: small molecules boosting NK-mediated OVCAR3 lysis – imaging, primary NK cells, calcein-AM imaging, primary screen (AID 1508625);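 further: compound given to NK cells 16 h before adding targets at 1.5 to 1 ratio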;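 on z-score: more negative robust z means stronger NK killing of tumor cells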
# Details: OVCAR3 lysis by primary NK cells, at 5 µM; z-score: measured here: robust Z-score, single-point normalisation
Compound,"corrected activity, negative = more killing [%]",z-score
O=C(Nc1ccc(Br)cc1)c1ccccc1I,-1.25,-0.444
COc1ccc(CNC(=O)CSc2nc3cc(Cl)ccc3s2)cc1,-1.73,-0.516
CCC(=O)NC(Nc1ccccc1Cl)(C(F)(F)F)C(F)(F)F,-0.701,-0.276
COc1ccc(C)cc1NC(=O)c1cc(S(=O)(=O)NC2CCCCC2C)ccc1F (stereo not given),-0.89,-0.24
CC(=O)c1c(C(C)=O)c(C)n(-c2ccc(Cl)c(N)c2)c1C,-6.08,-2.26
Cc1ccc(OCC(=O)Nc2ccc(N3CCOCC3)c(Cl)c2)cc1,-5.7,-1.77
O=c1c2cc(N3CCCCC3)ccc2[nH]c(=S)n1Cc1ccccc1,-6.78,-1.8
CCOc1ccc(-n2c(=O)c3c(C)c(C)sc3n(CC(=O)N3CC(C)CC(C)C3)c2=O)cc1 (stereo not given),-4.39,-1.25
O=C(NN=Cc1cccc2ccccc12)c1cncc(Br)c1,-7.56,-2.98
C=CCn1c(-c2ccc3[nH]c(C)c(C)c3c2)n[nH]c1=S,-6.13,-2.23
Cc1nc2sccn2c1C(=O)NN=Cc1ccc(C(C)C)cc1,-4.02,-1.71
COc1ccccc1Cn1c(=S)[nH]c2cc(Cl)ccc2c1=O,-3.97,-1.05
O=C1c2cccc([N+](=O)[O-])c2C(=O)N1C1C(=O)N(c2cccc(C(F)(F)F)c2)C1c1ccc(F)cc1 (stereo not given),-1.05,-0.327
O=C(O)c1cc(Cl)ccc1NS(=O)(=O)c1ccc(Cl)cc1,-1.75,-0.369
CCOc1ccc(NC(=O)Cn2c(=O)n(CCc3ccccc3)c(=O)c3c4c(sc32)CCCC4)cc1,-8.33,-2.36
